IL-1B inflam inh: qHTS for Inhibitors of Inflammasome Signaling: IL-1-beta AlphaLISA Primary Screen; THP-1 LPS/ATP IL-1B secretion, AlphaLISA, 16 h; active compounds read low; activity change, % at 57.5 µM; 360,000 tested, 4.7% active; in the data active = activity change below about -50%; inconclusive = mostly about -30% to -49%
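Secreted IL-1B measured by AlphaLISA bead assay after 16 h compound exposure of THP-1 cells; compounds (final up to 57.5 uM) added 1 h before LPS (250 ng/mL) and ATP (1.25 mM) stimulation; lower signal means less secretion.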
Giardia killer: Small Molecules that selectively kill Giardia lamblia: qHTS; Giardia lamblia trophozoite viability; activity change, % at 7.66 µM, hits read low; 340,000 tested, 0.15% active; AID 540267, 2011; in the data active = activity change below about -80%; inconclusive = between about -30% and that limit;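 note: parasites exposed to compound for two days anaerobically before the ATP read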
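Each well holds 100 Giardia trophozoites and compound. After two days (48 hrs) at 37 deg C in anaerobic conditions, ATP is quantified by luminescence.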
TDP1 inh: qHTS Assay for Inhibitors of Tyrosyl-DNA Phosphodiesterase (TDP1); Tyrosyl-DNA phosphodiesterase 1 (Homo sapiens), Q9NUW8; recombinant TDP1, AlphaScreen DNA substrate cleavage; Potency, µM (top dose mostly 130 µM), for inactives: at the top dose activity change, negative = inhibition, hits mostly inhibitors; 350,000 tested, 0.28% active; note: potency is the fitted concentration of half-maximal effect; nearly all actives have a fitted effect of over 40% in size
Target sequence (Q9NUW8 whole entry, looked up): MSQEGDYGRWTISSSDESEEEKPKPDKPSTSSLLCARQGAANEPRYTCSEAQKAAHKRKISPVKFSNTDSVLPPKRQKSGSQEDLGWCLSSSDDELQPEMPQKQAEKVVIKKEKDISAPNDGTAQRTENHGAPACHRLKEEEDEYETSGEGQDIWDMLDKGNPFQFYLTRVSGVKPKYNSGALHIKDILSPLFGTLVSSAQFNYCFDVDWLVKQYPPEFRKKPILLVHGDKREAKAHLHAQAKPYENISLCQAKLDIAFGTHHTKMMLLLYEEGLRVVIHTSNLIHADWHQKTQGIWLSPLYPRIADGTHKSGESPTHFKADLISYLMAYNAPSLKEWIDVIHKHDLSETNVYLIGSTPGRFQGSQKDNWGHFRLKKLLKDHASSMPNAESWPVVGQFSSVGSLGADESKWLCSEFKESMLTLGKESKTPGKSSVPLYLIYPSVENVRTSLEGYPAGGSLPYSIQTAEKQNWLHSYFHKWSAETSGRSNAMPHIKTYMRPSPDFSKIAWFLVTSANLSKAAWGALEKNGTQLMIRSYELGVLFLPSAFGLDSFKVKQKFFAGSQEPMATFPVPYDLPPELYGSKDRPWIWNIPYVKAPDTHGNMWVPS
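Tdp1 1 nM final; 15 min RT w/ cpd; substrate 15 nM, 5 min; beads 10 ug/ml, 10 min; AlphaScreen read. Neg ctrl: no enzyme.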
ELG1 DNA repair: qHTS screen for small molecules that inhibit ELG1-dependent DNA repair in human embryonic kidney (HEK293T) cells expressing luciferase-tagged ELG1; 330,000 tested, 2.3% active; Potency, µM (series often up to 46.1 µM), for the others: top-dose activity change, negative = inhibition, actives largely listed as inhibitors; HEK293T ELG1-luciferase reporter, luminescence, 16 h; DNA damage induced by 5-fluorouridine; AID 504467, 2011; note: potency is the fitted concentration of half-maximal effect; nearly all actives have a fitted effect of over 55% in size
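Cells (2,000 per well) received 5-fluorouridine plus test compound or DMSO and were incubated 16 hr at 37 °C, 5% CO2. Luciferase activity was read by luminescence 30 min after ONE-Glo addition; signal suppression marked inhibition of damage-induced ELG1 function.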
TDP1 cell noCPT: qHTS for Inhibitors of human tyrosyl-DNA phosphodiesterase 1 (TDP1): qHTS in cells in absence of CPT; DT40 Tdp1-/- hTDP1 cells, no CPT, ATP luminescence, 48 h; Potency, µM (doses to about 46.2 µM), for inactives: at the top dose activity change, negative = growth inhibition, hits mostly inhibitors; 420,000 tested, 15% active; note: potency is the fitted concentration of half-maximal effect; nearly all actives have a fitted effect of over 55% in size
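Stably hTDP1-transfected Tdp1-null chicken DT40 cells were treated with library compounds minus camptothecin and grown for at least 48 hr at 37 °C, after which cellular ATP was quantified by luminescence.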
TDP1 cell CPT: qHTS for Inhibitors of human tyrosyl-DNA phosphodiesterase 1 (TDP1): qHTS in cells in presence of CPT. 420,000 tested, 12% active. chicken DT40 Tdp1-/-;hTDP1 cells + 20 nM CPT, ATP luminescence, 48 h. AID 686979, 2013. Potency, µM (highest dose often 46.2 µM), inactives show at the highest dose activity change, negative = growth inhibition, actives largely listed as inhibitors; note: potency is the fitted concentration of half-maximal effect; nearly all actives have a fitted effect of over 55% in size
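Chicken DT40 Tdp1-/- cells complemented with human TDP1, 400 cells/well, exposed to compounds plus 20 nM camptothecin for at least 48 h at 37 C; viability read as ATP content by CellTiter-Glo luminescence.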
The depositor's hits bear a star; ? = inconclusive; · = no result given; [ ] = another dose, or the depositor's remark. A selection: hits, their analogues and other compounds. The true share with any hit is near 19%. Unless noted, calls come from the whole dose curve; as a rule, active = well fitted curve in the direction sought with a large enough effect; inconclusive = small, poorly fitted or top-dose-only effect, or another doubt; inactive = no such curve, though single readings can be large; an effect the other way counts as inactive or inconclusive. % is set by controls: 0 for no effect and ±100 for the full control effect.

SMILES	IL-1B inflam inh	Giardia killer	TDP1 inh	ELG1 DNA repair	TDP1 cell noCPT	TDP1 cell CPT
CCOC(=O)c1ccc(Nc2ncnc3ccccc23)cc1	-4.6	19.8	7.7%	?	-28.3%	?
Cn1c(NCc2cccnc2)nc2cc(-c3cccc(C(=O)NCCO)c3)sc2c1=O	?	·	·	·	-22.7%	9.2µM*
Cc1cccc(C(=O)N2CCC(=O)N(C(COCc3cccc(C(F)(F)F)c3)Cc3ccccc3)CC2)c1 (configuration not stated)	?	-4.7	2.6%	?	?	29.1µM*
Fc1ccc(-c2ccnc3nc(N4CCN(c5ccccc5)CC4)nn23)cc1	0.0	-2.9	4.8%	1.3%	6.5%	-2.0%
COc1ccc(OC)c(C(=O)c2ccc(C(=O)Nc3cccc4ccccc34)cc2)c1	9.4	0.2	5.8%	?	?	-28.1%
CCCN(CCC)C(=O)C1CCCN(S(=O)(=O)c2cc(Br)cc3c2N(C(=O)CC)CC3)C1 (configuration not stated)	·	·	1.8%	·	20.6µM*	?
Clc1ccc2c(c1)C1CC2CCN1Cc1ccccc1 (configuration not stated)	29.2	-6.9	·	·	-14.1%	-5.5%
COc1ccc(CC(=O)NNS(=O)(=O)c2ccccc2[N+](=O)[O-])cc1OC	-10.3	15.0	1.6%	-3.2%	-18.1%	7.0%
O=C(Cn1cc(S(=O)(=O)c2ccc(F)cc2)c(=O)c2cc3c(cc21)OCO3)Nc1ccccc1	·	·	1.3%	·	8.6%	3.0%
Cc1c(C(=O)N2CCCC2)sc2ncnc(NCCc3ccccn3)c12	·	·	·	·	-16.7%	-2.2%
CCN(c1ccccc1)S(=O)(=O)c1ccc(OC)c(NC(=O)CCc2nc3ccccc3c(=O)[nH]2)c1	6.9	11.6	·	?	14.6µM*	18.4µM*
COc1ccc(CNC(=O)C2CC(c3cc(C(F)(F)F)cc(C(F)(F)F)c3)=NO2)cc1 (configuration not stated)	63.1	-10.8	2.4%	-19.0%	4.61µM*	3.26µM*
COc1ccc(CC2S/C(=N/N=C/c3ccccc3O)NC2=O)cc1 (configuration not stated)	49.9	-13.6	3.9%	?	0.92µM*	3.26µM*
CCCOc1cccc(C(=O)Nc2cc(-c3nc4ccccc4[nH]3)ccc2C)c1	·	·	-5.7%[12.3 µM]	·	16.4µM*	16.4µM*
COc1ccc(C(=O)Nc2ccc(NS(=O)(=O)c3ccccc3)cc2)cc1OC	?	5.4	·	18.3µM*	?	?
Cc1cc(C(=O)NC2CCCc3c2cnn3-c2ccc(C(C)(C)C)cc2)nn1C (configuration not stated)	5.5	-3.1	4.1%	-24.1%	16.4µM*	8.2µM*
COC(=O)c1c(OCC2CCCN(C)C2)cc(=O)n2c1CCN(Cc1ccc(OC)c(O)c1)CC2 (configuration not stated)	·	·	·	·	-20.8%	20.1%
CC(=O)N1c2ccc(C)cc2Sc2c1ccc1ccccc21	16.7	-18.0	·	·	?	-17.0%
COc1ccc(OC)c(S(=O)(=O)NCCc2csc(-c3cccc(F)c3)n2)c1	·	·	3.0%	·	?	?
O=C(c1ccc(Br)o1)N1CCN=C1SCc1cccnc1	-54.2*	-4.3	3.9%	-17.6%	-13.2%	?
O=c1ncccn1C1OC(CO)C(O)C1O (configuration not stated)	22.7	·	·	·	-17.0%	-13.3%
OC(c1cccnc1)c1ccc2c(c1)CN(Cc1cn(-c3ccccc3)nc1-c1ccccc1)CCO2 (configuration not stated)	·	·	·	·	?	-9.4%[9.04 µM]
Cc1ccc(S(=O)(=O)NCCC(=O)OCC(=O)NC(=O)c2cccn2C)cc1	18.5	9.0	-0.6%	-4.3%	10.3%	-0.3%
CCOC(=O)C1=C(C)Nc2[nH]c(=O)[nH]c(=O)c2C1c1cccs1 (configuration not stated)	14.9	-11.1	3.9%	16.7%	-1.6%	8.5%
Cc1cccc(Cn2cccc2CNS(=O)(=O)c2ccccc2F)c1	·	·	8.8%	·	?	-18.8%
SMILES	IL-1B inflam inh	Giardia killer	TDP1 inh	ELG1 DNA repair	TDP1 cell noCPT	TDP1 cell CPT
Cc1nn(-c2ccccc2)c2nc(C3CC3)cc(C(=O)Nc3ccccc3F)c12	·	·	5.3%	·	5.8µM*	7.31µM*
COc1ccccc1OCc1ccc(C(=O)N2N=C(C(F)F)CC2(O)C(F)F)o1 (configuration not stated)	-3.6	4.0	6.1%	9.6%	-27.1%	3.9%
c1ccc2c3c([nH]c2c1)[C@@H]1[C@H]2CC[C@H]([C@H]4CCCN[C@H]42)N1CC3	·	·	12.8%[21 µM]	·	·	·
COc1ccc(C)cc1NC(=O)Cn1c(=O)n(Cc2nc(C)no2)c(=O)c2ccccc21	·	·	2.8%	·	?	-26.4%
CCOc1ccccc1NC(=O)C1=C(C)Nc2ncnn2C1c1sccc1C (configuration not stated)	·	·	6.5%	·	?	?
CCOCCOC(=O)c1ccc(-n2cncn2)nc1	4.0	-3.3	-7.8%	-21.1%	-16.2%	-13.3%
CCc1ccc(N2C(=O)N(CC(=O)C(C)(C)C)c3ccccc3S2(=O)=O)cc1	·	·	6.4%	·	20.6µM*	13µM*
CCCCNc1ncnc2c1nnn2C	·	·	7.8%	·	-5.7%	5.0%
Cc1nc(COc2ccc(C(=O)Nc3ccccc3N3CCOCC3)cc2)cs1	?	-1.7	-3.0%[0.0935 µM]	-12.7%	14.6µM*	?
COc1ccccc1CNC(=O)C(C)NS(=O)(=O)c1ccc(Br)cc1 (configuration not stated)	9.4	1.0	0.0%	-12.1%	?	-10.8%
CN1CCN(c2ccccc2NC(=O)c2ccc(OCc3ccccc3)cc2)CC1	-54.6*	-7.6	7.8%	?	?	16.4µM*
CC(OC(=O)CCNS(=O)(=O)c1cccs1)C(=O)Nc1ccc(S(N)(=O)=O)cc1 (configuration not stated)	2.1	0.7	-0.2%	12.5%	-2.0%	-7.7%
CC1CCN(Cc2nnnn2CCCC(=O)N(C)C(C)c2ccccn2)CC1 (configuration not stated)	12.2	4.1	4.1%	8.6%	25.6%	-8.7%
COc1ccccc1C1CN(Cc2ccc(Sc3nncn3C)o2)Cc2ccccc2O1 (configuration not stated)	·	·	·	·	16.4µM*	-10.5%[9.04 µM]
